A number with no mark means an inactive call. Active and inactive are the calls of the source. Unless noted, no stated cut-off is given here; in the data, active means inhibition above about 28%; inactive means the rest.

As a reminder, the inhibition is the relative decrease from the control value, in per cent.

For experiment [1], the target named is Nuclear receptor coactivator 3 (Homo sapiens) (UniProt Q9Y6Q9). In words: SRC3 coactivator transcriptional activity inhibitors, confirmation, cell-based, luminescence, quadruplicate (AID 588792;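 active means mean inhibition over 43.08%, the solvent-only control mean plus 3 SD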;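 further: 0% = DMSO treated cells and 100% = gossypol at 36 µM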). As to conditions: HEK293 GAL4-SRC3 luciferase reporter, at 3.6 µM, hits give high values. In general terms: A reporter such as luciferase makes a cellular process visible.
Sequence of Nuclear receptor coactivator 3 (Homo sapiens) (Q9Y6Q9 whole entry, looked up, the tested form may be a part): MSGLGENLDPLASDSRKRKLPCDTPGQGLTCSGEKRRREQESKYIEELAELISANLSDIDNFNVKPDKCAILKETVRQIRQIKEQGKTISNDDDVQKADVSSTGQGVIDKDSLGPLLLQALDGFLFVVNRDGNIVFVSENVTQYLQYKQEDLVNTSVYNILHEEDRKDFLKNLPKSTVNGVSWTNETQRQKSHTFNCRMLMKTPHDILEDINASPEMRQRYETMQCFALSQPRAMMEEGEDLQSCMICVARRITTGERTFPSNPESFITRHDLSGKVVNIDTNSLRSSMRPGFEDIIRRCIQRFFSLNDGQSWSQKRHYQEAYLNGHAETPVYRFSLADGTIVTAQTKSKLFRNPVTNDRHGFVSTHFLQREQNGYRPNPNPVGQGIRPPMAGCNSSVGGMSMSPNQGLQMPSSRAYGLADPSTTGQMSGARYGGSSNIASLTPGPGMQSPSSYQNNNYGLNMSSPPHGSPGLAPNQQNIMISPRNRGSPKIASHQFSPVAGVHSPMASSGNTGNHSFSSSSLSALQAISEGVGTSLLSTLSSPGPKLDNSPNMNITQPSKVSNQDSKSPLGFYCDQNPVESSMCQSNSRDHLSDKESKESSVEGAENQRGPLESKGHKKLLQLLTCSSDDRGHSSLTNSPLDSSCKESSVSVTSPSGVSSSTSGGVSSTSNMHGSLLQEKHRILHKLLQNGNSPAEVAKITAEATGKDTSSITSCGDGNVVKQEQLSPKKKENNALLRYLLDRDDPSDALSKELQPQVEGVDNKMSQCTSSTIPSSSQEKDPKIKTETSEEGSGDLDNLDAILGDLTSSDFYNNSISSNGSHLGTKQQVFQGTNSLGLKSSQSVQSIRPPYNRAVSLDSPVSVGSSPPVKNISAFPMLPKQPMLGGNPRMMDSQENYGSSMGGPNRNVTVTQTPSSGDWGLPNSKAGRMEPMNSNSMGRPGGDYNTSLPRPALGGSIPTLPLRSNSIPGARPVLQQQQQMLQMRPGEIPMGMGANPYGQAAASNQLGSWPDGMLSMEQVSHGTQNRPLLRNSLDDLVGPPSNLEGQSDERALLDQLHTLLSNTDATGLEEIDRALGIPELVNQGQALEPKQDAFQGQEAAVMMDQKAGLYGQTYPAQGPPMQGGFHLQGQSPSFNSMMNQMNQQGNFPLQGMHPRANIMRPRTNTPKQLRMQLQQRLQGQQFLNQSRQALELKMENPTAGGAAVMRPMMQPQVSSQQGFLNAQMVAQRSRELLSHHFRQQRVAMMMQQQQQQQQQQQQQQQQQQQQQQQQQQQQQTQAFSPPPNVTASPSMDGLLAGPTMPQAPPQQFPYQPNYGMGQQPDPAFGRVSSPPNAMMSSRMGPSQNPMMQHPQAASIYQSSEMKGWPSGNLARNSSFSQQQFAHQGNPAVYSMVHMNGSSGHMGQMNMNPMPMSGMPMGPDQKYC

For experiment [2], the system named is transactivating tegument protein VP16 (Human herpesvirus 1), Gal4-VP16 luciferase reporter. Nature of the experiment: VP16 transactivation inhibitors, counter-screen for SRC3 inhibitor project, cell-based, luminescence, high throughput (AID 588794; in the data active means inhibition above about 30%). The note with it: mammalian cells, VP16-driven luciferase reporter luminescence; at 3.6 µM; hits give high values.

Experiment [3] can be described thus: StAR promoter reporter inhibitors, counter-screen for LRH-1 inverse agonist project, cell-based, luminescence, high throughput (AID 651611). The note with it: StAR promoter luciferase reporter counterscreen, at 3.6 µM, hits give high values. For orientation: The purpose of a counterscreen is to sort out artefacts and off-target activity.
Experiment [4] concerns the target Nuclear receptor subfamily 5 group A member 2 (Homo sapiens) (UniProt O00482). In words: LRH-1 (NR5A2) inverse agonists, retest, confirmation, cell-based, luminescence (AID 651613; in the data active means inhibition above about 42%;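 further: HEK293T cells co-transfected with LRH-1 and StAR promoter luciferase reporter; 0% = vehicle wells and 100% = parental cells lacking receptor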). As to conditions: cell-based LRH-1 luciferase reporter, inverse agonism; at 3.6 µM; hits give high values.
Experiment [5] has as its target Steroidogenic factor 1 (Homo sapiens) (UniProt Q13285). In words: SF1 (NR5A1) inverse agonists, counter-screen for LRH-1 inverse agonist project, cell-based, luminescence, high throughput (AID 651614; in the data active means inhibition above about 44%;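 further: cells cotransfected with StAR promoter reporter and SF1 expression vector; 0% = vehicle on cells with receptor and 100% = vehicle on cells lacking receptor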). As to conditions: cell-based SF1 luciferase reporter, at 3.6 µM, hits give high values.
Experiment [6] in a line: VP16 transactivation reporter inhibitors, counter-screen for LRH-1 inverse agonist project, cell-based, luminescence, high throughput (AID 651615; in the data active means inhibition above about 33%). The note with it: Gal4-VP16 luciferase reporter cells, at 3.6 µM, hits give high values.

Sequence of Steroidogenic factor 1 (Homo sapiens) (Q13285 whole entry, looked up, the tested form may be a part): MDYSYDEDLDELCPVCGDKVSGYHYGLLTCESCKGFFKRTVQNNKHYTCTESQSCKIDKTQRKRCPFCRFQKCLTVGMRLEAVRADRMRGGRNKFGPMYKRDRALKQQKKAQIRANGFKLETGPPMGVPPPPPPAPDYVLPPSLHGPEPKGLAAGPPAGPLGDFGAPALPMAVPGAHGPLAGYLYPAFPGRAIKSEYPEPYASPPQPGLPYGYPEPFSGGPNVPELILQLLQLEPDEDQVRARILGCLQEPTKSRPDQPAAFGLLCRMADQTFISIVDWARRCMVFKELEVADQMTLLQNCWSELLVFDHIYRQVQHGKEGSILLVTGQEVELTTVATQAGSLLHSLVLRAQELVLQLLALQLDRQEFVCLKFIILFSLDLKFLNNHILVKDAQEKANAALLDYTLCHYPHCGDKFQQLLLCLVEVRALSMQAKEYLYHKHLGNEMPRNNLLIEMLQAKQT
Sequence of Nuclear receptor subfamily 5 group A member 2 (Homo sapiens) (O00482 whole entry, looked up): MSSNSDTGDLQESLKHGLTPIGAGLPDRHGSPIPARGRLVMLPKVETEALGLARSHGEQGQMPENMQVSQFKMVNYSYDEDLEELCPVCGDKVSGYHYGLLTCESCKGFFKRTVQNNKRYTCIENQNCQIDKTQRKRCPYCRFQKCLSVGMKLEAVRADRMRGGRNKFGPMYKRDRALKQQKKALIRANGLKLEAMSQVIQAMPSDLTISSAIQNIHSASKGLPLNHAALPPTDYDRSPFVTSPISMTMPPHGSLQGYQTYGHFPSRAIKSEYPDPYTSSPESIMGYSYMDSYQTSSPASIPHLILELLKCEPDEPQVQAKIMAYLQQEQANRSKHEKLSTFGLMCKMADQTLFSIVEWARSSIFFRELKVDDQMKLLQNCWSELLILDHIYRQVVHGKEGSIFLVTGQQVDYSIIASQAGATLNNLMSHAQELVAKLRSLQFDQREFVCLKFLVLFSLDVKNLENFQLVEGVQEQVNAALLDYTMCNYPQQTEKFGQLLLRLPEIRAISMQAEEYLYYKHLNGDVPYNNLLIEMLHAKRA

Take `Clc1cccc(CNc2ccn3nc(-c4ccc(OCc5ccccc5)cc4)cc3n2)c1`: the inhibition in experiment [1] was -4.23%; in experiment [2], 35.7% (active); in experiment [3], 23.4%; in experiment [4], 40.9%; in experiment [5] it was 51% (active); in experiment [6] it was 56.4% (active).
For the molecule `O=C(N/N=C\c1ccc([N+](=O)[O-])s1)c1cncc(Br)c1`, the inhibition in experiment [1] was 32.5%; in experiment [2], 22.9%; in experiment [3], 57.4% (active); in experiment [4] it was 79.7% (active); in experiment [5] it was 72.9% (active); in experiment [6], 56.9% (active).
As to `COc1ccc(OC)c2nc3c(C(=O)NCCN(C)C)cccc3nc12`, the inhibition was -25.8% in experiment [1]; 65% (active) in experiment [2]; 53.2% (active) in experiment [3]; 77.8% (active) in experiment [4]; 70.5% (active) in experiment [5]; 75.7% (active) in experiment [6].
Take `N#CC(c1cccc(Cl)c1)c1ccc2c(C(F)(F)F)cc(C(F)(F)F)nc2n1` (configuration not stated): the inhibition was 59.4% (active) in experiment [1]; 84% (active) in experiment [2]; 82.3% (active) in experiment [3]; 107% (active) in experiment [4]; 95.5% (active) in experiment [5]; 88.9% (active) in experiment [6].
Regarding `Cc1cc(Br)c(OCc2ccc(C(=O)N/N=C/c3ccc[nH]3)cc2)c(Br)c1`, the inhibition in experiment [1] is 51.8% (active); in experiment [2] it was 71.7% (active); in experiment [3] it was 76.5% (active); in experiment [4], 101% (active); in experiment [5], 88.5% (active); in experiment [6], 85.5% (active).
Consider `CCOc1cc(/C=C2\N=C(SC(C)C(N)=O)N(c3ccc(OC(F)F)cc3)C2=O)ccc1O` (configuration not stated), for which the inhibition in experiment [1] is 27.6%; in experiment [2] it was 58% (active); in experiment [3], 59.3% (active); in experiment [4] it was 65.4% (active); in experiment [5], 73% (active); in experiment [6] it was 73.1% (active).
As for `Cc1cc(C)c[n+](C(C)C(=O)c2ccc(-c3ccccc3)cc2)c1` (configuration not stated), the inhibition was 16.9% in experiment [1]; 40.2% (active) in experiment [2]; 29.7% (active) in experiment [3]; 81.4% (active) in experiment [4]; 66.4% (active) in experiment [5]; 64.2% (active) in experiment [6].

For the origin of these results see PubChem BioAssay.
